ALDH1A1 inh = blocks purified human ALDH1A1 activity; Purified ALDH1A1, NADH fluorescence, propionaldehyde substrate; Potency, µM (doses to about 75.3 µM), inactives show top-dose activity, negative = inhibition, usual class: inhibitors; hit rate 7.3% among 220,000; AID 1030; active = well fitted inhibition curve with a large enough effect, not every such curve was filed as active; inconclusive = small, poorly fitted or top-dose-only effect, or another doubt; inactive = no such curve, though single readings can be large or run the other way;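 note: potency is the fitted concentration of half-maximal effect; plate controls were no enzyme wells and a reference inhibitor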
Target sequence (P00352 whole entry, looked up): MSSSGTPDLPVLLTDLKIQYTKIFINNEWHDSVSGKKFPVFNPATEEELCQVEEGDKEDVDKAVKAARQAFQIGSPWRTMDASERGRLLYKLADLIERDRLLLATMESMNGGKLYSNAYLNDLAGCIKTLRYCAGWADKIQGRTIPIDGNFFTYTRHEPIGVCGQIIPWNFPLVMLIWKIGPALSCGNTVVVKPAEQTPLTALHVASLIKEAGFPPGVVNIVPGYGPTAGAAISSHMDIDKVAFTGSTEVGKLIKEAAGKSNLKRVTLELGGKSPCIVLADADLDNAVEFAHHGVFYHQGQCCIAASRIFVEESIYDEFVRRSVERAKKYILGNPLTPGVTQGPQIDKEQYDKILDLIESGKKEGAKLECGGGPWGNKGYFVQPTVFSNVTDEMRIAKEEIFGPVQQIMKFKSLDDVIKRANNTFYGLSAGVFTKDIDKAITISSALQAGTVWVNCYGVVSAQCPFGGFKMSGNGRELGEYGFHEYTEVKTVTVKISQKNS
HPGD block = blocks human HPGD enzyme activity. Potency, µM, for the others: at the top dose activity change, negative = inhibition, actives largely listed as inhibitors. hit rate 4.3% among 150,000. P15428. purified HPGD, NADH fluorescence kinetic, PGE2 substrate; active = well fitted inhibition curve with a large enough effect, not every such curve was filed as active; inconclusive = small, poorly fitted or top-dose-only effect, or another doubt; inactive = no such curve, though single readings can be large or run the other way; note: potency is the fitted concentration of half-maximal effect; % is set by controls: 0 for no effect and ±100 for the full control effect
Target sequence (P15428 whole entry, looked up): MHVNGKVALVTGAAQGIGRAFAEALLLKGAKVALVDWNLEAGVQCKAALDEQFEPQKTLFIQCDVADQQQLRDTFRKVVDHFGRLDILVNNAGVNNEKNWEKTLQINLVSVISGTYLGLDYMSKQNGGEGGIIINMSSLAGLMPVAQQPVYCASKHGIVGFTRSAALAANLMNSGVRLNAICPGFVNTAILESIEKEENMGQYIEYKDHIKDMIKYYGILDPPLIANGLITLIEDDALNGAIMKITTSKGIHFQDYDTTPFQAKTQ
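20 nM HPGD preincubated 15 min at room temperature with compound in 50 mM Tris-HCl pH 8, 0.01% Tween 20. Started with 1 mM NAD+ and 30 uM prostaglandin E2; NADH fluorescence (360/450 nm) read 5 times over 30-s intervals, last minus first.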
CBFb-RUNX1 inh = CBF-beta/RUNX1 interaction disruption; AlphaScreen CBFb-His/RUNX1-biotin binding, biochemical; Q01196+Q13951; Potency, µM (highest dose often 59.8 µM), for the others: top-dose activity, negative = inhibition, actives largely listed as inhibitors; 230,000 tested, under 10 active; note: % of control where 0% means no effect
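CBFb-His/RUNX1-biotin, 30 nM each, preincubated 20 min RT; compound 15 min RT; Ni + streptavidin beads 50 ng each, 90 min RT; AlphaScreen read.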
PNC inhibitor = blocks assembly of the perinucleolar compartment; PC3M PTB-GFP, PNC prevalence imaging, 16 h; stronger effect = lower value; activity change (PNC), negative = inhibition, % at 10 µM; hit rate 3.1% among 140,000;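 active = readout at or below -70, meaning at least 70% loss of cells showing the perinucleolar compartment, a nuclear body marking cancer cells; inconclusive = readout between -30 and a set limit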;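 note: plate controls were DMSO wells for no effect and camptothecin positive control wells for full effect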
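Read-out is percentage of cells bearing a perinucleolar compartment, from automated 20x imaging of fixed, Hoechst-stained PC3M PTB-GFP cells. Cells were seeded 4 h, then exposed 16 h to compound (23 nl of library stock) in duplicate plates.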
HTT aggregate = mutant huntingtin aggregation inhibition; PC12 HttQ103-GFP aggregates, Acumen cytometry, 40 h; AID 1688; hit rate 1.1% among 220,000; Potency, µM (series often up to 46.1 µM), for inactives: at the top dose activity change, negative = inhibition, hits mostly inhibitors; note: potency is the fitted concentration of half-maximal effect; % is set by controls: 0 for no effect and ±100 for the full control effect; nearly all actives have a fitted effect of over 60% in size
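Steps: seed 1500 PC12 HTTQ103-GFP cells/well; add tebufenozide, 100 nM final; add compound titration; add ATPLite reagent; quantify GFP aggregates by laser scanning cytometry.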
HTT ATP protect = Huntington cell model cytoprotection by ATP luminescence; PC12 HTT-Q103 induced, cytoprotection, ATP luminescence, 40 h; Potency, µM (series often up to 56.4 µM), without a hit: cytoprotection (ATP increase), usual class: activators; hit rate 0.14% among 230,000; note: potency is the fitted concentration of half-maximal effect; % of control where 0% means no effect; nearly all actives have a fitted effect of over 45% in size
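Cells were plated at 1500 per well in phenol red-free DMEM with 5% equine and 5% calf serum. Tebufenozide (100 nM final) and compounds were added, then ATPlite reagent, and luminescence was read.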
* = called active by the depositor; ? = inconclusive; / = no result shown; ! = not confirmed by another sample; [ ] = remark or other dose. Most compounds without a hit are left out; they make up all but 11% or so of the library. Unless noted, calls come from the whole dose curve; as a rule, active = well fitted curve in the direction sought with a large enough effect; inconclusive = small, poorly fitted or top-dose-only effect, or another doubt; inactive = no such curve, though single readings can be large; an effect the other way counts as inactive or inconclusive.

SMILES	ALDH1A1 inh	HPGD block	CBFb-RUNX1 inh	PNC inhibitor	HTT aggregate	HTT ATP protect
CCn1c([N+](=O)[O-])nc2c1c(=O)[nH]c(=O)n2C	16µM*	/	-5%	/	?	-170%
Nc1cc(-c2ccc(Br)cc2)nn1S(=O)(=O)c1cccc2nsnc12	0%	-29%	?	8	25µM*	-76%
O=C(COC(=O)c1c[nH]c(=O)[nH]c1=O)Nc1ccccc1F	28µM*	/	1%	/	-2%	-23%
CCOC(=O)c1sc(NC(=O)c2cccc(S(=O)(=O)N3CCN(C)CC3)c2)cc1C	?	25µM*	3%	-12	10%	-6%
Cn1cccc1/C=N/NC(=O)c1cccnc1	-12%	-9%	-1%	?	-10%	-1%[10 µM]
COc1ccc(C(=O)Nc2cc(-c3nn4c(C)nnc4s3)ccc2C)cc1	4%	?	-4%	-9	5%	-1%
O=C(O)c1ccccc1C(=O)Nc1ccc(S(=O)(=O)Nc2nccs2)cc1	-1%	-13%	-5%	/	0%	?
[O-]/[N+](=C\c1ccncc1)c1ccccc1	15µM*	-12%	3%	-28	14%	7%
O=C(O)c1ccc(NCc2ccncc2)cc1	-10%	-10%	3%	9	7%	-13%
OCCNC(=S)NCc1ccccc1	/	/	5%	/	-4%[9.22 µM]	12%[10 µM]
COC(=O)CC1C(=O)NCCN1C(=S)Nc1ccccc1 (stereo not drawn)	-8%	-14%	-3%	90	4%	-3%[10 µM]
CCOC(=O)CSc1nc(C)cc(C)c1C#N	25µM*	-9%	3%	30	-5%	2%
CCN1/C(=C/C=C/c2sc3ccccc3[n+]2CC)Sc2ccccc21	/	/	/	/	2µM*	-97%
CCSc1ccccc1C(=O)Nc1cccnc1	11%	-13%	7%	-100*	-4%	-12%[10 µM]
CN1CCN(C(=S)NC(=O)c2ccc(C(C)(C)C)cc2)CC1	5%	-17%	1%	?	-17%	16%[10 µM]
C=CCNC(=S)NNC(=O)c1cccc(Br)c1	0%	-5%	-9%	-14	14%	15%[10 µM]
O=c1cc(CSc2nnc(Nc3ccccc3)s2)nc2sccn12	-3%	18µM*	-1%	8	25%	4%
CCOc1ccc(-n2c(C)cc(/C=C3/C(=N)N4C(=NC3=O)SN=C4S(C)(=O)=O)c2C)cc1	18µM*	/	-15%	/	-19%	-22%
Cc1ccc(C(=O)N/N=C\c2cccn2C)cn1	-4%	14µM*	-4%	-26	6%	6%
CC(/C=N/n1c(-c2cccnc2)n[nH]c1=S)=C\c1ccccc1	?	3.2µM*	2%	39	?	-33%
O=C(NCCCn1ccnc1)c1ccc(N2CCCCC2)c([N+](=O)[O-])c1	7.9µM*	/	-7%	/	-32%	-23%
O=c1c2c(-c3cccs3)csc2ncn1-c1ccc(Br)cc1	?	?	9%	-4	9%	-2%
CC1CCCN(CCOc2ccc(Br)cc2)C1 (stereo not drawn)	-15%	-4%	5%	-4	29%	1%[10 µM]
Cc1cc(NC(=O)CCC(=O)N(CC(=O)NC2CCCC2)c2ccccc2)no1	-8%	-13%	-2%	37	8%	-7%[10 µM]
COc1ccccc1-[n+]1c(C)cc(/C=C2\Sc3ccccc3N2C)cc1C	/	/	16%	/	0.89µM*	-80%[10 µM]
SMILES	ALDH1A1 inh	HPGD block	CBFb-RUNX1 inh	PNC inhibitor	HTT aggregate	HTT ATP protect
Cc1ccccc1N1OC2C(=O)N(c3ccc(F)cc3)C(=O)C2C1c1ccccn1 (stereo not drawn)	6%	-12%	3%	-22	-3%	-13%[10 µM]
COc1ccccc1/C=C/C(=O)Nc1ccc2c(c1)CCC2	5%	-24%	-3%	-7	-14%	?
CC(N)(Cc1ccc(O)c(O)c1)C(=O)O (stereo not drawn)	2.2µM*	10µM*	/	/	/	/
Cc1cc(=O)c2c(O)c3c(O)cc(O)c4c5c(O)cc(O)c6c(O)c7c(=O)cc(C)c8c1c2c(c34)c(c65)c78	-5%	8.9µM*	?	/	/	-96%
O=C(CSc1ccc(-c2ccco2)nn1)NCc1ccc(Cl)cc1	7.1µM*	-18%	9%	16	12%	24%[10 µM]
COC(=O)c1sccc1NS(=O)(=O)c1ccc(OC)cc1	-3%	20µM*	6%	13	-2%	-7%
C[C@@H](CSC(=N)N)C(N)=O	6%[13.5 µM]	-4%	/	/	/	-17%[10 µM]
CC(=O)c1ccc(NC(=O)N2CCN(c3cccc(Cl)c3)CC2)cc1	6%	-10%	-4%	28	?	-8%[0.074 µM]
CC(C)C[C@@H](CC(=O)N[C@@H](CCCN)CC(=O)N[C@@H]1CCCC[C@H]1C(=O)N[C@H](CC(=O)N[C@@H](CCC(=O)O)CC(=O)O)CC(C)C)NC(=O)[C@@H]1CNCC[C@H]1N	?	-8%	0%	/	/	5%[1.9 µM]
CCN(CC)c1ccc(/C=N/n2c(C)cc(C)cc2=O)cc1	7.9µM*	?	-5%	-123*	-11%	-13%[10 µM]
CN(CC(=O)NCCC1=CCCCC1)S(=O)(=O)c1ccc2c(c1)c(=O)n(C)c(=O)n2C	32µM*	-10%	-7%	-18	-19%	-27%
CNC1=CN=C(c2ccccc2)c2cc(Cl)ccc2N1	12%	-11%	-3%	/	/	6%
Cc1nnc(N2C(=O)C(O)=C(C(=O)c3ccco3)C2c2ccc(F)cc2)s1 (stereo not drawn)	-9%	-7%	9%	-13	-4%	18%[10 µM]
Cc1cc(N2CCOCC2)nc(SCC(=O)c2ccc(Cl)cc2)n1	4%	-15%	-1%	35	1%	-17%
CC(=O)Oc1ccc(N(C(C)=O)S(=O)(=O)c2ccc(C)c([N+](=O)[O-])c2)cc1	5%	-5%	-3%	9	20%	10%[10 µM]
Nc1ncnc2c1ncn2CCOc1ccccc1	-3%	-7%	-1%	26	-12%	-64%[0.074 µM]
CN(C)/C=C/C(=O)c1ccc(Br)cc1	-15%	/	0%	/	6%[9.22 µM]	-30%[1.9 µM]

High-throughput results from PubChem BioAssay.
